Reference: paper PMC12136788
Substitutions are numbered along the chain they refer to. The full ranking holds about 24,000 sequences; the median of “enrichment r” is about 0.99, and the highest 2% start at about 3.7. This excerpt belongs to a sample that is enriched for the highest values.

T1: UNK ZnF1-3 (human, UniProt Q9C0B0 31-174)
T1 sequence: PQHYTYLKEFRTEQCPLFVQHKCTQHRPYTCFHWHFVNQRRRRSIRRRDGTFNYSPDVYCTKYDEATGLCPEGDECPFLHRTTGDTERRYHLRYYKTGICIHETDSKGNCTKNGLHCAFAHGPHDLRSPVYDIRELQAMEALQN

B1: chr3:33038425:33038426:-_ENSG00000170266_ENST00000307363|hu_mus|FALSE|FALSE (ssRNA)
RNA: GGGAGUUCUACAGUCCGACGAUCGGUGGGAGGUCAGGCAAGGCGGGGCUGCAAAGUCACCAGCAGGGUACACACAUUCCAGAAAUGUAGCUUCCAUUCUAGCACAACAAAGGUGAUCCGUGUAACCAGAGUAGAGCUGUGCUCCAACAGAGGAUUGAGCAUCA
B2: 105885974_105886094_2527_3pUTR_ENSG00000135966_ENST00000393359|human|control|control (ssRNA)
RNA: GGGAGUUCUACAGUCCGACGAUCCAGCAGCGUGUGAAAGAGUUGCUGGCGGUGGGGUGGGUCUCGGCCCUCGGAGCACCACAGGCAGUAGUCCUCGGCCGCUGCAAAGUCCUGCAGCUCGUGCACCAGGAUAUGCAGCGCCUUCAACAGAGGAUUGAGCAUCA
B3: chr11:30000241:30000242:-_ENSMUSG00000020315_ENSMUST00000011877|mus_hu|motif|central (ssRNA)
RNA: GGGAGUUCUACAGUCCGACGAUCUAUUUCCAACACAGCCUCACAAAAUUGAGGAACAGUUUAAAUACUGAGAUCGGAUCGGUAUAAUUUCAUUAAAAAAAAAAUCUGGCCUUCCCUCUGCACCUCAAACUUUUGUAACUUGGACAACAGAGGAUUGAGCAUCA
B4: chr18:77179482:77179483:+_ENSMUSG00000090000_ENSMUST00000026487|mus_mus|FALSE|FALSE (ssRNA)
RNA: GGGAGUUCUACAGUCCGACGAUCAAGUAUGCUCCAAUCCGGGAGUGCUCCUGCCUCUGAUAAUCUGAUCUACAAGUGCAACUACAAUUAAAAAAAAAAAAAAAUCAGAUAGAUAGAAACUCUGGUUUUAUUGUCAACUUUACUCAACAGAGGAUUGAGCAUCA
B5: chr11:30000241:30000242:-_ENSMUSG00000020315_ENSMUST00000011877|mus_hu|FALSE|FALSE (ssRNA)
RNA: B3 RNA with G75U, G76A, G80U, G81A
B6: chr10:112657927:112657928:+_ENSG00000150593_ENST00000280154|hu_hu|FALSE|FALSE (ssRNA)
RNA: GGGAGUUCUACAGUCCGACGAUCCAGAAAUGCCUUGUACCCAAAACAAGUGCUUAAAAAAAAAAAAAAAAAAAACUUGUGCUAACAACUCUUACAAUUCAGAUAUAUAUUUUUAUAACAUCUAAGACUGCAAGAGUUCUUAUACAACAGAGGAUUGAGCAUCA
B7: chr17:65740002:65740003:+_ENSG00000130935_ENST00000581375|hu_hu|hu_hu_hu_mus_False|8_8 (ssRNA)
RNA: GGGAGUUCUACAGUCCGACGAUCAACAAAUCUUUCUUCCCUGGACGAACAGGAAGAUUCAUAUUAAAAAAAAUAUAUAUCCAUCAAGUUAGGUGUGGUGGCCACACCUUUACUCCCAGCACUUUGGGAAUAUAAUCUCUGAGUCAACAGAGGAUUGAGCAUCA
B8: chr10:112657927:112657928:+_ENSG00000150593_ENST00000280154|hu_hu|motif|central (ssRNA)
RNA: B6 RNA with U82G, A83G
B9: chr21:44329077:44329078:+_ENSG00000160194_ENST00000354250|hu_hu|motif|central (ssRNA)
RNA: GGGAGUUCUACAGUCCGACGAUCCUCCCGGCCUGAGGAGGGCUGAGGCAUCCUGAAUUUUGAGAGUUCGAGGUUGAGGUCGGAGAAGGUGUACGUGCUGUAGUCAUGAUGCUGCAGGUUCUUGUAGGUAGUGUUGUCAAACGGCAACAGAGGAUUGAGCAUCA
B10: chr8:13019134:13019135:+_ENSMUSG00000031442_ENSMUST00000123811|mus_mus|FALSE|FALSE (ssRNA)
RNA: GGGAGUUCUACAGUCCGACGAUCUGGCUGACAGGGGCCUCCUGUUUCCAGAGAUCUCGGAGCACCAUCCCCUCCCAAACUAAGCAAGCCCAAGCAAAAAUAAAAAUUAAAAAUAAAAAAAAACCAAAAAACUUAGAGAUUUGCCAACAGAGGAUUGAGCAUCA
B11: chr17:62500844:62500845:-_ENSG00000108654_ENST00000583239|hu_mus|motif|central (ssRNA)
RNA: GGGAGUUCUACAGUCCGACGAUCUUGAUAAAAAUUCUUCUCAAAUUUGGGCAGCUCAUCAAGAUUCCACUUCUUUUUAACGGGUUUCUCCCCAGGAUUUCCAAACUUCUUUCCAGAGAGGGGUCCUGUUCUACUCCCUCCAAACAACAGAGGAUUGAGCAUCA
B12: chr8:86519384:86519385:+_ENSMUSG00000005469_ENSMUST00000005606|mus_mus|FALSE|FALSE (ssRNA)
RNA: GGGAGUUCUACAGUCCGACGAUCUAAAUUAGAUGCAUGGAACUCUAGGGCCCUCUGGCUGUUCGAUCCAACCCUCCCACCCCCAACCGGAAAAAAAAUAGAAAGAAAAAGAAAAAAUGAAAGAGAACCCAAGGGGCACAAGCACAACAGAGGAUUGAGCAUCA
B13: chr2:115689366:115689367:-_ENSMUSG00000027210_ENSMUST00000074285|mus_mus|FALSE|FALSE (ssRNA)
RNA: GGGAGUUCUACAGUCCGACGAUCUCUUUGAAGAACAGUCCCCCAAAAUCAUAAUAAGAAUUGGCUUAUGAAGCACAAACUAUAAAGAUCUGUUUGAAACUAAAGGACACAUGGACGGGGGGAACAAAGGCCGGGCAUGAAAACCAACAGAGGAUUGAGCAUCA
B14: chr11:93905761:93905762:+_ENSMUSG00000020859_ENSMUST00000103168|mus_mus|FALSE|FALSE (ssRNA)
RNA: GGGAGUUCUACAGUCCGACGAUCCGCUGGCACCCCGGUAGAAAUAGAAAAGUGCACAAGCAGCAAAACAGAGAGAGAUACUAAGAUCGCAGAAUUAAUGACCACCGCCCCGCCAACAAAGCCAAACACAAACAGCAGCAUGCACAACAGAGGAUUGAGCAUCA
B15: chr8:117868997:117868998:-_ENSG00000164754_ENST00000297338|hu_hu|motif|central (ssRNA)
RNA: GGGAGUUCUACAGUCCGACGAUCCACCCCUGCCUCAGAGAGGGCAGGGGGAUCAUCAAAGAUACCGCCAUCAUUAUUACGGAUAAGUUUGUCAUCUAAUAUUCCACCAUCAUUUCCUUCUCCAAAAUUAUCAUCCUUAUAUUGCAACAGAGGAUUGAGCAUCA
B16: chr5:116097646:116097647:+_ENSMUSG00000029518_ENSMUST00000031492|mus_mus|FALSE|FALSE (ssRNA)
RNA: GGGAGUUCUACAGUCCGACGAUCUAAAAAGCAUAAUUAGAAACUUUCAAUACAGAAAUAGUCCUAGCAAACCAUUUAAAAGUUGGUUGUUUGACAGGAGUUUCACAUCGGGCCCACCAGGGUACCAGUGUAGCCCUGAUUCUCCAACAGAGGAUUGAGCAUCA
B17: chr8:13019134:13019135:+_ENSMUSG00000031442_ENSMUST00000123811|mus_mus|motif|central (ssRNA)
RNA: B10 RNA with U80G, A81G
B18: chr1:225611761:225611762:-_ENSG00000143815_ENST00000272163|hu_mus|hu_hu_hu_mus_True|18_78 (ssRNA)
RNA: GGGAGUUCUACAGUCCGACGAUCCCAGGCCAUCGGCCUCUGACCACUUCACCCUCAGCAAAUUUCCUACUUGGCAUUUUCUAAAAUUAGUCUGGCCGCGCUCCGGCGGGAACUCCAGACGGCUCCCGACAGUCACCAGCAGCCCAACAGAGGAUUGAGCAUCA

Molecular target: T1, UNK ZnF1-3
Assay: nsRBNS (natural sequence RNA bind-n-seq); RBNS binding buffer (assumed for nsRBNS): 25 mM Tris pH 7.5, 150 mM KCl, 3 mM MgCl2, 0.01% Triton X-100, 500 ug/ml BSA, 20 U/ml SUPERase-In, 4 C; UNK is unkempt and MSI1 is Musashi-1; names of the RNAs are library labels; protein concentration not given here; high values mean tight binding

| Binder | binding signal |
| --- | --- |
| B1 | 1.42 enrichment R |
| B2 | 0.509 enrichment R |
| B3 | 3.58 enrichment R |
| B4 | 2.98 enrichment R |
| B5 | 4.16 enrichment R |
| B6 | 3.61 enrichment R |
| B7 | 1.12 enrichment R |
| B8 | 4.04 enrichment R |
| B9 | 1.5 enrichment R |
| B10 | 21.6 enrichment R |
| B11 | 1.28 enrichment R |
| B12 | 6.04 enrichment R |
| B13 | 2.13 enrichment R |
| B14 | 2.57 enrichment R |
| B15 | 1.12 enrichment R |
| B16 | 0.472 enrichment R |
| B17 | 14.4 enrichment R |
| B18 | 1.27 enrichment R |
